Consider 14 molecules from PubChem BioAssay (NCATS).

Results filed as inconclusive are left out. A call without a number means that no potency is given here. Calls of active or inactive are those of the source. The call rests on the fitted dose curve; in most records, active means well fitted inhibition curve with a large enough effect; inconclusive means small, poorly fitted or top-dose-only effect; inactive means flat fitted curve, though single readings scatter.

The test system of this test is Zika virus NS2B-NS3 protease. Description: Primary screen GU AMC qHTS for Zika virus inhibitors (AID 1347154). Further: nearly all actives have a fitted effect of over 70% in size. As to conditions: Zika NS2B-NS3 unlinked protease, AMC fluorogenic substrate; series mostly up to 54.1 µM. Summed up: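 Unlinked Zika NS2B hydrophilic domain–NS3 protease complex at 25 nM in 10 mM Tris-HCl pH 8.0, 0.01% Tween 20, with an AMC peptide substrate. Fluorescence change (340/450 nm) over 15 min at room temperature, normalized to controls, fitted to 4-parameter Hill.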
In general terms: qHTS replaces the single test concentration by a dilution series.
Consider `CCN(CC)CCNC(C(=O)OCCC(C)C)c1ccccc1` (centres undefined), for which the Potency result was “inactive”. Consider `CN(N=O)C(=O)N[C@@H]1[C@@H](O)[C@H](O)[C@@H](CO)O[C@@H]1O`, for which the Potency result is “inactive”. With `COc1ccccc1O` the entry was “inactive”; with `Nc1ccc(S(=O)(=O)Nc2ccccc2)cc1`, “inactive”; with `CN1CCCCC1CCN1c2ccccc2Sc2ccc(S(C)=O)cc21` (centres undefined), “inactive”.

As to `Nc1ccc(S(=O)(=O)Nc2ccc(Cl)nn2)cc1`, the Potency result was “inactive”.

In the case of `O=C(O)[C@@H]1CSCN1`, the Potency result is “inactive”. In the case of `CCCCN(CCCC)CC(O)c1cc(Cl)cc2c1-c1ccc(Cl)cc1/C2=C/c1ccc(Cl)cc1` (centres undefined), the Potency entry was “inactive”. With `C=Cc1c(C)c2cc3[nH]c(cc4nc(cc5nc(cc1[nH]2)C(C)=C5CCC(=O)O)C(CCC(=O)O)=C4C)c(C)c3C=C` the entry was “inactive”; with `CC(O)CN(CCN(CC(C)O)CC(C)O)CC(C)O` (centres undefined), “inactive”; with `CC(=O)Oc1c(C)c(C)c2c(c1C)CC[C@@](C)(CCC[C@H](C)CCC[C@H](C)CCCC(C)C)O2`, “inactive”. Regarding `Cc1c(Cl)cccc1Nc1ccccc1C(=O)O`, the Potency result is “inactive”. With `O=c1cc[nH]c(=O)[nH]1` the entry was “inactive”; with `CCCOC(=O)c1ccccc1`, “inactive”.
